Screens from PubChem.
TDP1 cell CPT: qHTS for Inhibitors of human tyrosyl-DNA phosphodiesterase 1 (TDP1): qHTS in cells in presence of CPT; chicken DT40 Tdp1-/-;hTDP1 cells + 20 nM CPT, ATP luminescence, 48 h; Potency, µM (titrated, usually from 46.2 µM), inactives show top-dose activity change, negative = growth inhibition, usual class: inhibitors; actives 12% (n = 420,000); AID 686979, 2013; also: nearly all actives have a fitted effect of over 55% in size
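Chicken DT40 Tdp1-/- cells complemented with human TDP1, 400 cells/well, exposed to compounds plus 20 nM camptothecin for at least 48 h at 37 C; viability read as ATP content by CellTiter-Glo luminescence.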
TDP1 cell noCPT: qHTS for Inhibitors of human tyrosyl-DNA phosphodiesterase 1 (TDP1): qHTS in cells in absence of CPT | DT40 Tdp1-/- hTDP1 cells, no CPT, ATP luminescence, 48 h | Potency, µM (titrated, usually from 46.2 µM), inactives show at the top dose activity change, negative = growth inhibition, usual class: inhibitors | actives 15% (n = 420,000); also: nearly all actives have a fitted effect of over 55% in size
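Growth kinetics read by CellTiter-Glo luminescence after ≥48 hr at 37 °C. Cells: DT40 Tdp1-/- stably carrying human TDP1, 400 per well, compound exposure in the absence of CPT (DMSO vehicle).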
KAT2A inh: qHTS Assay for Inhibitors of GCN5L2 | AID 504327, 2011 | Potency, µM (top dose mostly 58.9 µM), inactives show top-dose activity change, negative = inhibition, usual class: inhibitors | GCN5L2 HAT assay, ThioGlo1 CoA-SH fluorescence | actives 0.21% (n = 390,000) | Histone acetyltransferase KAT2A (Homo sapiens), Q92830
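Free CoA generated was detected with ThioGlo1 (50uM) fluorescence at Ex340nm/Em540nm, read immediately and after 20 min at room temperature. Enzyme, 20 nM in HEPES pH 7.5 buffer, saw compounds 15 min before adding 75uM H3(1-25) peptide and 70uM acetyl-CoA.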
TDP1 inh: qHTS Assay for Inhibitors of Tyrosyl-DNA Phosphodiesterase (TDP1). Tyrosyl-DNA phosphodiesterase 1 (Homo sapiens), Q9NUW8. recombinant TDP1, AlphaScreen DNA substrate cleavage. Potency, µM (highest dose often 130 µM), without a hit: at the top dose activity change, negative = inhibition, most hits filed as inhibitors. actives 0.28% (n = 350,000). AID 485290, 2010; also: nearly all actives have a fitted effect of over 40% in size
Target sequence (Q9NUW8 whole entry, looked up): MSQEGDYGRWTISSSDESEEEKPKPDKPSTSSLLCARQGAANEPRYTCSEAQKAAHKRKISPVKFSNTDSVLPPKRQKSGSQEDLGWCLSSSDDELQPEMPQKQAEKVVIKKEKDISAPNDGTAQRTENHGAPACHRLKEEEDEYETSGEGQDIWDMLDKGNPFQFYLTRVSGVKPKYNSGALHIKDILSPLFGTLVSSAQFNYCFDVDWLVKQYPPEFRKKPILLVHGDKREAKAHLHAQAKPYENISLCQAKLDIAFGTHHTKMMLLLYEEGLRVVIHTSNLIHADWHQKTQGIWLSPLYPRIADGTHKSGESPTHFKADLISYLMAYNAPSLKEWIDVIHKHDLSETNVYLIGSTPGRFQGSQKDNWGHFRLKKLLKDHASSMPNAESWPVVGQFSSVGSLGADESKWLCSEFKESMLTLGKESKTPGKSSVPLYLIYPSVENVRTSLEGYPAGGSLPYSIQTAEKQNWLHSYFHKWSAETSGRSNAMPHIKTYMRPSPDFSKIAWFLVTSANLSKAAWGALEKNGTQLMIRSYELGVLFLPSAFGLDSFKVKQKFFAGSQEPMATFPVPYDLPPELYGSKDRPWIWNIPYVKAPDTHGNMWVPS
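Steps: enzyme plus compound, 15 min RT; add biotin/phosphotyrosine-FITC oligonucleotide (15 nM final), react 5 min; add donor/acceptor beads (10 ug/ml final), 10 min; read AlphaScreen. Tdp1 at 1 nM final.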
PLK1 PBD inh: qHTS for Inhibitors of PLK1-PDB (polo-like kinase 1 - polo-box domain): Primary Screen. Serine/threonine-protein kinase PLK1 (Homo sapiens), P53350. Plk1 PBD binding of FITC phosphopeptide, fluorescence polarization. Potency, µM, without a hit: max response, negative = inhibition, most hits filed as inhibitors. actives 2.8% (n = 360,000). AID 720504, 2013; also: series mostly up to about 57 µM; nearly all actives have a fitted effect of over 65% in size
VDR inhibitor: Inhibitors of the vitamin D receptor (VDR): qHTS | Vitamin D3 receptor (Homo sapiens), P11473 | VDR-SRC2-3 peptide fluorescence polarization, 2 h | Potency, µM, for the others: max response, negative = inhibition, most hits filed as inhibitors | actives 0.93% (n = 400,000) | AID 504847, 2011
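Inhibition of the VDR/SRC2-3 peptide interaction is quantified by fluorescence polarization. Compounds (23 nl, pintool) incubate with the reagents for 2 hours at ambient room temperature.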
An asterisk follows results filed as active; ? = inconclusive; . = no result given; [ ] = dose if it differs, or a comment. Hits are enriched below; roughly 18% of the tested compounds scored in any of these assays. Calls follow the shape of the dose curve; as a rule, active = well fitted curve in the direction sought with a large enough effect; inconclusive = small, poorly fitted or top-dose-only effect, or another doubt; inactive = no such curve, though single readings can be large; an effect the other way counts as inactive or inconclusive. % is scaled to controls: 0 for no effect and ±100 for the full control effect; potency is read from the fitted curve at half-maximal effect.

SMILES	TDP1 cell CPT	TDP1 cell noCPT	KAT2A inh	TDP1 inh	PLK1 PBD inh	VDR inhibitor
CC(CCc1ccccc1)NC(=O)Cn1ncc2c3ccccc3n(Cc3ccccc3F)c2c1=O (centres undefined)	8.2µM*	8.2µM*	-7%	3%	.	11%
Cc1ccc2c(c1)cc1c(=O)n(Cc3ccccc3Cl)nc(C)n12	1%	-1%	-5%	0%	.	16%
COc1ccc2c(c1)c1c(c(=O)n(-c3ccccc3)c(=O)n1CC(=O)NCCC1=CCCCC1)n2C	-20%	-1%	0%	0%	.	0%
CCOC(=O)CSc1nc2ccc(NC(=O)COc3ccccc3C)cc2s1	-14%	-23%	-14%	5%	.	7%
CC(C)=CCC/C(C)=C/CO/N=C1/C[C@@H](O)[C@@H](O)[C@@H]2[C@@H]3C(=O)N(C4CCCCC4)C(=O)[C@H]3CC[C@@H]12	.	.	.	8%[21 µM]	.	.
O=C(COC(=O)c1ccc(F)cc1)NCc1ccc(F)cc1	-4%	3%	2%	-1%	0%	6%
COc1cccc(-c2cncnc2Nc2ccccc2)c1	-26%	?	?	.	.	40µM*
OCCCNc1c2ccccc2nc2ccccc12	12µM*	9.2µM*	3%	.	-8%	5%
O=C(Cc1ccc(OCCC2CCCCC2)cc1)NO	7.1µM*	10µM*	.	.	.	.
CCOc1ccc(OCc2cccc(C(=O)Nc3ccc(CN4CCCCC4)cc3)c2)cc1	8.2µM*	21µM*	1%	3%	-19%	-1%
COc1ccc(NC(=O)c2noc3c2CCCC3)cc1Cl	-22%	-1%	4%	-1%	.	10%
O=C(NC1CCCCC1)C(CCc1ccccc1)n1c(=O)c(-c2ccccc2)nc2ccccc21 (centres undefined)	?	-29%	.	.	-2%	.
O=C(c1cc2ccccc2o1)N1CCOCC1	1%	8%	-1%	0%	-4%	-14%
O=S(=O)(NCCS(=O)(=O)N1CCN(c2ccccc2F)CC1)c1ccc(Cl)cc1	?	?	-2%	4%	.	10%
COCCCN(C(=O)CCSc1ccc(F)cc1)c1c(N)n(Cc2ccccc2)c(=O)[nH]c1=O	?	12%	-3%	.	?	14%
COc1ccccc1C(=O)Nc1ccc(C(=O)OCc2cc(=O)n3nc(C4CC4)sc3n2)cc1	-15%	-20%	-3%	4%	.	13%
Clc1ccc(-c2noc3ncnc(NCCc4ccccc4)c23)cc1	?	?	0%	-8%	.	11%
CC(NC(=O)NC1CCCCC1)C(c1cccs1)N1CCN(c2ccccc2)CC1 (centres undefined)	?	21µM*	?	0%	3%	-7%
O=C(NCCc1ccc(Cl)cc1)C(=O)NCC(c1ccco1)S(=O)(=O)c1ccccc1 (centres undefined)	-10%	-9%	0%	0%	.	10%
O=C(CSc1nc2ccccc2n1Cc1c(F)cccc1Cl)N1CCN(c2ccc(F)cc2)CC1	-1%	-27%	-8%	-5%	.	-8%
CC(C)(C)C1CCc2c(sc3ncn(N)c(=N)c23)C1 (centres undefined)	16µM*	6.5µM*	1%	8%	-6%	-9%
N#C/C(=C\c1ccc(Oc2ccc(C(F)(F)F)cc2[N+](=O)[O-])cc1)c1nc2ccccc2[nH]1	-74%	21µM*	-2%	10%	-4%	4%
CCN(CC)c1ccc(/C=N/NC(=O)CN2CCCc3ccccc32)cc1	?	?	-10%	7%	2%	-10%
O=C1c2ccccc2C(=O)N1CSc1nnc2c3ccccc3n(CCc3ccccc3)c2n1	?	21µM*	5%	5%	-10%	-4%
Cc1ccc(N2CC(C(=O)N3CCN(Cc4ccc5c(c4)OCO5)CC3)CC2=O)cc1 (centres undefined)	5%	?	-1%	13%	-2%	-6%
SMILES	TDP1 cell CPT	TDP1 cell noCPT	KAT2A inh	TDP1 inh	PLK1 PBD inh	VDR inhibitor
O=C(Nc1ccc2oc(-c3ccncc3)nc2c1)c1c(F)c(F)c(F)c(F)c1F	0.73µM*	1.5µM*	-4%	2%	-14%	-7%
CCC(Sc1nc2cc3c(cc2c(=O)n1Cc1ccco1)OCO3)C(=O)Nc1ccccc1OC (centres undefined)	8.2µM*	8.2µM*	0%	2%	-8%	4%
Cc1ccc(S(=O)(=O)Nc2cc(C(=O)NCCN(C)C)ccc2N2CCCCC2)cc1	?	16µM*	1%	6%	-1%	-2%
CC(=O)N1CCC2(CCN(Cc3ccncc3)CC2)CC1	17%	-4%	-9%	.	.	7%
COc1ccc(-n2c(-c3ccc(Br)cc3)c[n+]3c2CCC3)cc1	18µM*	4.6µM*	-9%	-2%	-2%	13%
CN(C(=O)NC(=O)C1=C(N2CCOCC2)/C(=C/c2ccccc2)CC1)S(C)(=O)=O	-26%	-14%	-13%	-4%	-24%	8%
COc1ccc(Cl)cc1NC(=O)c1c(NCc2cccnc2)sc2c1CCCC2	23µM*	15µM*	-21%	9%	.	?
CC(C)Oc1ccc(CNC(=O)Cn2c(-c3cccs3)cc3ccccc32)cc1	0%	-22%	1%	-6%	.	2%
COc1ccc(N2C(=O)CC(NNc3ncc(Cl)cc3Cl)C2=O)cc1 (centres undefined)	15µM*	15µM*	2%	3%	-7%	-11%
N#Cc1nc(N2CCCCC2)nc(N2CCOCC2)n1	13µM*	16µM*	-7%	4%	-7%	5%
O=C(NCc1cccnc1)C1CC(c2ccccc2Cl)=NO1 (centres undefined)	?	?	0%	.	27µM*	-7%
COc1ccc(F)cc1S(=O)(=O)Nc1ccc(C)cc1	-3%	23µM*	-2%	0%	-7%	-6%
CC(C)n1ncc2c(C(=O)NCCOc3ccccc3F)cc(C3CC3)nc21	12µM*	3.3µM*	-9%	-4%	-17%	-20%
